# In the supplement of paper PMC4206461:
# Values without a mark were called inactive.
# Test system: Pseudomonas aeruginosa PA14 dppA1-A5 penta mutant + pBBR5.DppA1 (PA14_58350)
# Test: respiration area under curve with compound as sole nitrogen source, 24 h (OmniLog AUC (arbitrary units)); higher = more respiration / better utilisation as nitrogen source, active = 2000 or more
# Experimental: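 Biolog Phenotype MicroArray plates PM6-PM8: each di/tripeptide is the sole nitrogen source. Tetrazolium reduction was read in the OmniLog for 24 h at 37°C and summarised as area under the respiration curve (arbitrary units). Values below 2000 count as no respiration. Strain is the SBP penta mutant complemented with DppA1 on a plasmid under its native promoter. Lys/His/Cys peptides are excluded.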
row,SMILES,respiration area under curve
1,CC(C)[C@H](N)C(=O)NCC(=O)O (plate: PM7),6900 (active)
2,CC(C)[C@H](N)C(=O)N[C@@H](CC(N)=O)C(=O)O (plate: PM7),10400 (active)
3,CC[C@H](C)[C@H](N)C(=O)N[C@H](C(=O)O)C(C)C (plate: PM6),2860 (active)
4,C[C@@H](O)[C@H](NC(=O)CN)C(=O)O (plate: PM6),2750 (active)
5,CC(C)[C@H](N)C(=O)N[C@@H](Cc1ccccc1)C(=O)O (plate: PM8),5560 (active)
6,CSCC[C@H](N)C(=O)N[C@@H](Cc1c[nH]c2ccccc12)C(=O)O (plate: PM7),2980 (active)
7,CC(C)[C@H](NC(=O)[C@H](C)N)C(=O)O (plate: PM8),7610 (active)
8,NC(N)=NCCC[C@H](NC(=O)[C@@H](N)Cc1c[nH]c2ccccc12)C(=O)O (plate: PM7),12000 (active)
9,C[C@H](NC(=O)[C@@H](N)Cc1ccc(O)cc1)C(=O)O (plate: PM7),10300 (active)
10,CC(C)C[C@H](N)C(=O)N[C@H](CC(C)C)C(=O)O (plate: PM8),284
11,CC[C@H](C)[C@H](N)C(=O)N[C@@H](Cc1ccccc1)C(=O)O (plate: PM6),1500
12,NCC(=O)N[C@@H](Cc1ccc(O)cc1)C(=O)O (plate: PM6),1420

# Test system: Pseudomonas aeruginosa PA14 wild type
# Test: as above
# Experimental: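 Biolog Phenotype MicroArray plates PM6-PM8: each di/tripeptide is the sole nitrogen source (IF-0 medium with succinate/ferric citrate and dye mix A). Tetrazolium reduction was read in the OmniLog every 15 min for 24 h at 37°C and summarised as area under the respiration curve (arbitrary units). The paper counts values below 2000 as no respiration and above 8000 as solid respiration. Replicate datasets are averaged.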
row,SMILES,respiration area under curve
1,CC(C)C[C@H](N)C(=O)N[C@@H](CCCN=C(N)N)C(=O)O (plate: PM6),10200 (active)
2,N[C@@H](CO)C(=O)N[C@@H](Cc1ccccc1)C(=O)O (plate: PM7),7090 (active)
3,CC(NC(=O)C(N)CC(=O)O)C(=O)O (stereo not drawn) (plate: PM8),8830 (active)
4,CC(C)[C@H](N)C(=O)NCC(=O)O (plate: PM7),9460 (active)
5,C[C@H](N)C(=O)N[C@@H](CO)C(=O)O (plate: PM6),9550 (active)
6,N[C@@H](Cc1c[nH]c2ccccc12)C(=O)N[C@@H](Cc1ccc(O)cc1)C(=O)O (plate: PM7),1070
7,CC(C)[C@H](N)C(=O)N[C@@H](CC(N)=O)C(=O)O (plate: PM7),12300 (active)
8,NC(N)=NCCC[C@H](N)C(=O)N[C@@H](Cc1c[nH]c2ccccc12)C(=O)O (plate: PM6),8730 (active)
9,CC[C@H](C)[C@H](N)C(=O)N[C@H](C(=O)O)C(C)C (plate: PM6),6570 (active)
10,N[C@@H](Cc1ccc(O)cc1)C(=O)N[C@@H](Cc1ccc(O)cc1)C(=O)O (plate: PM7),7080 (active)
11,C[C@@H](O)[C@H](NC(=O)CN)C(=O)O (plate: PM6),5430 (active)
12,NC(=O)CC[C@H](NC(=O)[C@@H](N)CCC(N)=O)C(=O)O (plate: PM6),8430 (active)
13,CC(C)[C@H](N)C(=O)N[C@@H](Cc1ccccc1)C(=O)O (plate: PM8),6560 (active)
14,CC(C)C[C@H](NC(=O)[C@@H](N)[C@@H](C)O)C(=O)O (plate: PM7),7920 (active)
15,CC(C)[C@@H](NC(=O)CN)C(=O)O (plate: PM8),0
16,CSCC[C@H](N)C(=O)N[C@@H](Cc1c[nH]c2ccccc12)C(=O)O (plate: PM7),3640 (active)
17,N[C@@H](CCC(=O)O)C(=O)N[C@@H](CCC(=O)O)C(=O)O (plate: PM6),248
18,CC[C@H](C)[C@H](NC(=O)CNC(=O)CN)C(=O)O (plate: PM8),10400 (active)
19,C[C@H](N)C(=O)N[C@@H](CCCN=C(N)N)C(=O)O (plate: PM6),10100 (active)
20,CC(C)[C@H](NC(=O)[C@H](C)N)C(=O)O (plate: PM8),9240 (active)
21,NC(N)=NCCC[C@H](NC(=O)[C@@H](N)Cc1c[nH]c2ccccc12)C(=O)O (plate: PM7),13500 (active)
22,CC(C)C[C@H](NC(=O)[C@@H](C)N)C(=O)O (plate: PM8),626
23,CSCC[C@H](N)C(=O)NCC(=O)O (plate: PM7),5050 (active)
24,NC(=O)CC[C@H](N)C(=O)N[C@@H](CCC(=O)O)C(=O)O (plate: PM8),9650 (active)
25,O=C(O)[C@H](Cc1c[nH]c2ccccc12)NC(=O)[C@@H]1CCCN1 (plate: PM8),1260
26,C[C@H](NC(=O)[C@@H](N)Cc1ccc(O)cc1)C(=O)O (plate: PM7),11200 (active)
